# Source: the supplement of paper PMC10849652
# Targets with a hit are over-represented here; the source holds about 7,900 in all. About 0.6% of all pairs of compound and target were hits.
# Compound: CC1=CC=C(C=C1)SC2=C3C=C(SC3=CN=C2)C(=O)N
# Test: log2 fold change, soluble protein after heating vs DMSO (PISA); higher = thermal stabilisation; K562 cells, 10 uM, 30 min; active = over 0.2 and 3.5 SD of the protein, either way, in both replicates (recomputed)
# In short: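 Thermal stability values are relative to control samples and come from duplicates. They are expressed as log2 fold changes. For measurement, K562 cells (2×10^6 cells/mL) received 10 μM compound for 30 min, and aliquots were heated for 3 min over 48°C-58°C, pooled, and extracted at 4°C in PBS with 0.5% NP-40. Soluble protein, the supernatant after 21,000xg for 90 min, was quantified by TMTpro 16plex LC-MS/MS with equalised channel sums.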
# UniProt P30305, sequence (P30305 whole entry, looked up): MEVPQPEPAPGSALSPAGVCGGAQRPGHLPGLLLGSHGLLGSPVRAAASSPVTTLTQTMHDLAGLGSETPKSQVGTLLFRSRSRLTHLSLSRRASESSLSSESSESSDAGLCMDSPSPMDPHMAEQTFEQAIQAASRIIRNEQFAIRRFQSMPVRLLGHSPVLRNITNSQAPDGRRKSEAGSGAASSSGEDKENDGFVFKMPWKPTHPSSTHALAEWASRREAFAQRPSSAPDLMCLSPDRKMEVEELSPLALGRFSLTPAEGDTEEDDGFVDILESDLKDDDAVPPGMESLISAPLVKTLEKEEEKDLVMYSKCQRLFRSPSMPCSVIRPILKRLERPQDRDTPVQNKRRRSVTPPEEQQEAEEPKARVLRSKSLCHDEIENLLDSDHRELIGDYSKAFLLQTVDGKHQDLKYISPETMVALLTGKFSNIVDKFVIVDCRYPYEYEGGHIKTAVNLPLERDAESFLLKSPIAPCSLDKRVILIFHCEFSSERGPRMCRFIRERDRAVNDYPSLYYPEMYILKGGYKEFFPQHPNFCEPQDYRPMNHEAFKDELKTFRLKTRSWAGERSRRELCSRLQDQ
# UniProt P11802, sequence (P11802 whole entry, looked up): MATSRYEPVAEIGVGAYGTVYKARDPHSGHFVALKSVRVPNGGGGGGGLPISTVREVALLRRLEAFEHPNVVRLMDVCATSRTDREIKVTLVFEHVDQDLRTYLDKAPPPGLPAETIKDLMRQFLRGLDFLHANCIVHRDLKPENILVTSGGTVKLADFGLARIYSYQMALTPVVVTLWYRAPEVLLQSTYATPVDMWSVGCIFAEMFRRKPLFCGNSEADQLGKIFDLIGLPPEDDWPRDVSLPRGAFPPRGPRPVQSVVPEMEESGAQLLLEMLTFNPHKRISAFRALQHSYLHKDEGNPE
# UniProt O14757, sequence (O14757 whole entry, looked up): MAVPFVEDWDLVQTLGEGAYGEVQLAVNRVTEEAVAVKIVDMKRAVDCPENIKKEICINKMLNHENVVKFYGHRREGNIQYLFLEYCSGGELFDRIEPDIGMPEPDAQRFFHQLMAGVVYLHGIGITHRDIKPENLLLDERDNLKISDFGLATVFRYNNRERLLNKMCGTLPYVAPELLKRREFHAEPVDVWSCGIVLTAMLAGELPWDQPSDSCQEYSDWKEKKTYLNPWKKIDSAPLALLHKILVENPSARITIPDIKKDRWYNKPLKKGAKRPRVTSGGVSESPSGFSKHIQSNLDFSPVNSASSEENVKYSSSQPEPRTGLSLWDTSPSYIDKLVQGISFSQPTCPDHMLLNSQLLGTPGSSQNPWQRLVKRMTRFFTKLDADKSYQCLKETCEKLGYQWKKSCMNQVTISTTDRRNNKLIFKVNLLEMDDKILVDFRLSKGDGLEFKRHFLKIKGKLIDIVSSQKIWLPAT
# UniProt P50750, sequence (P50750 whole entry, looked up): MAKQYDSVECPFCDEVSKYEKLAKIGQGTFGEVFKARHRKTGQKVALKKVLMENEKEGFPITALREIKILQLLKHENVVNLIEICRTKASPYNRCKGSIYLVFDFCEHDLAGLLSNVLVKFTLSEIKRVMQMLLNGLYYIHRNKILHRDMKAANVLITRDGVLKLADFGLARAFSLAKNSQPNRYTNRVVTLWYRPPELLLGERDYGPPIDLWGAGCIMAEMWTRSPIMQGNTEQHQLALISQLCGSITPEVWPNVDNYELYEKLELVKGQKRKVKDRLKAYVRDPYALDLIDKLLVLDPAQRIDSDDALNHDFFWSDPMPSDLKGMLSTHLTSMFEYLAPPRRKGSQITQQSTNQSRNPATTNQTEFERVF
# UniProt Q10570, sequence (Q10570 whole entry, looked up): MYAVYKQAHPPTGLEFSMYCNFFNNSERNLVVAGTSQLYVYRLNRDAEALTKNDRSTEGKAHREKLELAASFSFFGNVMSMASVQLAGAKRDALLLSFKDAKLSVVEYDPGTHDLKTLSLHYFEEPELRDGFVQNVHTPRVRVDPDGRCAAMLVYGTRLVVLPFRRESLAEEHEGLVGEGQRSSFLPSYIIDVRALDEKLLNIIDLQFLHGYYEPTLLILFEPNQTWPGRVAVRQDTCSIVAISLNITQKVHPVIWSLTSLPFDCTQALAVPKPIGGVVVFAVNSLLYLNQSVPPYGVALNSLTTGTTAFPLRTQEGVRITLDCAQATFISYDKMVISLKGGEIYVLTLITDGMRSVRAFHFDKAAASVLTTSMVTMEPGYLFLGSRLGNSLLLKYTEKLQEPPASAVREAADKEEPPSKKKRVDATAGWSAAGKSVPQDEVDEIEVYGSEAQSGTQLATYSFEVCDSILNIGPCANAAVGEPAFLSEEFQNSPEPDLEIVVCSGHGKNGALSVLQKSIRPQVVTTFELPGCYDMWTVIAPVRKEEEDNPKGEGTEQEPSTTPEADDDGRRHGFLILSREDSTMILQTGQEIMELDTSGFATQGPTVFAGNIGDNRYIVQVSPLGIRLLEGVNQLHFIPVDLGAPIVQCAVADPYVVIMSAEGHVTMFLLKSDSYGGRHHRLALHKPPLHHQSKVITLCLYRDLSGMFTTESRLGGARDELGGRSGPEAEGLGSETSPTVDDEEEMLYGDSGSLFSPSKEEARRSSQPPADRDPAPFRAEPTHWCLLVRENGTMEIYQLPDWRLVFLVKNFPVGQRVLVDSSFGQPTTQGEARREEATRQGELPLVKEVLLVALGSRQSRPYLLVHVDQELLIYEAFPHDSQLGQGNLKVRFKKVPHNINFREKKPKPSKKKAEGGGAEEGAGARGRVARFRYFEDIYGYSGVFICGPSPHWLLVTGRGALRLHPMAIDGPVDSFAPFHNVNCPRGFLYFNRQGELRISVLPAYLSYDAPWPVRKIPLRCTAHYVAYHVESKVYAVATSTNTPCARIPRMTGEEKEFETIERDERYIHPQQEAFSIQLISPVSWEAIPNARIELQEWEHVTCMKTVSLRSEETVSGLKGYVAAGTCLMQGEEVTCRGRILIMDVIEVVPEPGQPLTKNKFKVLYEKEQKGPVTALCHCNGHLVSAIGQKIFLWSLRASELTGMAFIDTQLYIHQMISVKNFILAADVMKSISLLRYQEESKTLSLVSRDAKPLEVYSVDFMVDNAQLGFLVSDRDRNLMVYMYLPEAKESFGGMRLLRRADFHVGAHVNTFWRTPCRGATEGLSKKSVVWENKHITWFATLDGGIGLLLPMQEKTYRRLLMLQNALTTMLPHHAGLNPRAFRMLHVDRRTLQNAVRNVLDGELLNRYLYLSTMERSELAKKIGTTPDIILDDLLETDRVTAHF
# UniProt Q8N1A6, sequence (Q8N1A6 whole entry, looked up): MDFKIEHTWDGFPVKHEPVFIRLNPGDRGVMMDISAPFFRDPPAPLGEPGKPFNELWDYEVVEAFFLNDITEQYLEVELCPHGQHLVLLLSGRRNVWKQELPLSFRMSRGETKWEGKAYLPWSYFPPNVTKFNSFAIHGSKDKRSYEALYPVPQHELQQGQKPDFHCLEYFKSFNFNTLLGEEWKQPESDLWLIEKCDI
# UniProt P51798, sequence (P51798 whole entry, looked up): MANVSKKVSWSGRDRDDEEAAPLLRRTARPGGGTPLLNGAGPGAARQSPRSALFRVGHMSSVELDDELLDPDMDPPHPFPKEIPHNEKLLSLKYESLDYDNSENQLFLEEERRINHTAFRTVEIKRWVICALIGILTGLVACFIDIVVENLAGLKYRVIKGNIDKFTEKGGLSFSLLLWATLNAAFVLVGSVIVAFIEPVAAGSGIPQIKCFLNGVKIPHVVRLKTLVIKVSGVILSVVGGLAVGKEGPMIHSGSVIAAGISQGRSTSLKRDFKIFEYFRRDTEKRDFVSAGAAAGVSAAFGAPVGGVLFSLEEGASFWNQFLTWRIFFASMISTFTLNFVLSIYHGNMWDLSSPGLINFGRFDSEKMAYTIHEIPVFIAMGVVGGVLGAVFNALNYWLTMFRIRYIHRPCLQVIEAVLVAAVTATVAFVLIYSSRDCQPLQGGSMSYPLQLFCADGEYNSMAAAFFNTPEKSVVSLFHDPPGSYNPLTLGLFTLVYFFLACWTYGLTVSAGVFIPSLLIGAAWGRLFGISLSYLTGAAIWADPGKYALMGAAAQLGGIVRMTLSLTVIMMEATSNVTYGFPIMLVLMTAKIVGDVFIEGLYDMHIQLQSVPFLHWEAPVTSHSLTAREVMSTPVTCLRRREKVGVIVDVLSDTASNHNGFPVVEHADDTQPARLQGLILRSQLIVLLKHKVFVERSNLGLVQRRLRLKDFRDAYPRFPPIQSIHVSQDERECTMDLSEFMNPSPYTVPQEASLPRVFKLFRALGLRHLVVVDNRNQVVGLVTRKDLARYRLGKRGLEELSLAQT
# UniProt O95319, sequence (O95319 whole entry, looked up): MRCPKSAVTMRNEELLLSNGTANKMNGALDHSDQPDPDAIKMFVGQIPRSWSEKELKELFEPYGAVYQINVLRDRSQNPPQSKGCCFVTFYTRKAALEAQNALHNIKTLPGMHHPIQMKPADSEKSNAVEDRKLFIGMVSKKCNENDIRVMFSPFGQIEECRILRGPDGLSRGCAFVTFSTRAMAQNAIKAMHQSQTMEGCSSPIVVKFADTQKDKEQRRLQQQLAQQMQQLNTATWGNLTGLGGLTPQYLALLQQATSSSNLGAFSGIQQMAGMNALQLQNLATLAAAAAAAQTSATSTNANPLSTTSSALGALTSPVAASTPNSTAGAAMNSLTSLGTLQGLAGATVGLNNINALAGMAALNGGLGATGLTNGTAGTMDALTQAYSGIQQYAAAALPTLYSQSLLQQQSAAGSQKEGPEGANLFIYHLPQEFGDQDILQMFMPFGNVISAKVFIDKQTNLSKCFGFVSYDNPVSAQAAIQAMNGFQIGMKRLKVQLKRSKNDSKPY
# UniProt O15182, sequence (O15182 whole entry, looked up): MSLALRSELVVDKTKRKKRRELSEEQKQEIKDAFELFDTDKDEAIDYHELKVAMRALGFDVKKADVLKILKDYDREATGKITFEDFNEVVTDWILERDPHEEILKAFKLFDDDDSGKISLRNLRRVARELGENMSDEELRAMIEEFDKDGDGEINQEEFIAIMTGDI
# UniProt Q13901, sequence (Q13901 whole entry, looked up): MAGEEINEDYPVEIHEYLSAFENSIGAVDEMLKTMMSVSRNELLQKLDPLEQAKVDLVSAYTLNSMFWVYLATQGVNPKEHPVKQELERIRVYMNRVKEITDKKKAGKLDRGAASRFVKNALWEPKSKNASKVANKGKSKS
row,Target,log2 fold change
1,CLCN7 (UniProt P51798),0.029 (inactive)
2,CCZ1 (UniProt P86791),0.014 (inactive)
3,C1D (UniProt Q13901),-0.015 (inactive)
4,CNOT7 (UniProt Q9UIV1),0.075 (inactive)
5,CDC42BPA isoform 6 (UniProt Q5VT25),0.01 (inactive)
6,COMMD1 (UniProt Q8N668),-0.048 (inactive)
7,CETN3 (UniProt O15182),-0.099 (inactive)
8,C4orf33 (UniProt Q8N1A6),0.049 (inactive)
9,CDK9 isoform 2 (UniProt P50750),-0.001 (inactive)
10,CDC25B isoform 4 (UniProt P30305),-0.008 (inactive)
11,CHEK1 (UniProt O14757),0.05 (inactive)
12,CD53 (UniProt P19397),-0.13 (inactive)
13,CRTC2 (UniProt Q53ET0),-0.051 (inactive)
14,CDK4 (UniProt P11802),0.015 (inactive)
15,CNOT1 (UniProt A5YKK6),-0.027 (inactive)
16,CPSF1 (UniProt Q10570),-0.123 (inactive)
17,"CLUH, A0A494C0R8",-0.02 (inactive)
18,CEPT1 (UniProt Q9Y6K0),0.005 (inactive)
19,CELF2 isoform 3 (UniProt O95319),0.112 (inactive)
20,CDC42SE1 (UniProt Q9NRR8),0.016 (inactive)
21,CASP3 (UniProt P42574),0.009 (inactive)
22,CDK12 (UniProt Q9NYV4),-0.079 (inactive)
23,COQ9 (UniProt O75208),0.054 (inactive)
